# High-throughput results from PubChem.
# PKA-R1A act = activates the PKA-R1A holoenzyme complex | PKA-R1A dissociation, Cy5-IP20 fluorescence polarization; scaled: DMSO 0%, 113 µM cGMP 100% | actives 0.083% (n = 340,000) | activation, % at 11.4 µM | P00514+P68181;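 active = percent activation above the mean of all tested compounds plus 3 SD, cut at about 19% in these data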;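 also: higher means more PKAc released from R1A so a rise in polarization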
# ANO1 block = mouse TMEM16A channel inhibition, primary screen | Q8BHY3 | HEK293 TMEM16A/YFP iodide influx fluorescence, ionomycin | normalized B-score (activity score, 25-100; higher = stronger inhibition) at 10 µM | actives 1.2% (n = 310,000) | AID 588511;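 active = ratio plate-corrected score three or more library SD toward inhibition, starting fluorescence score within five deviations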;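 also: score derived from kinetic fluorescence span divided by baseline fluorescence per well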
# CHT allo act = allosterically activates the human high affinity choline transporter; AID 488977; B-score at 10 µM; CHT-expressing cells, membrane potential dye, choline EC20; stronger effect = higher value; LV-AA mutant CHT in HEK293 cells; Q9GZV3; actives 0.49% (n = 310,000);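 active = initial fluorescence not abnormally high and integrated response B-score, plate-corrected, over 3 SD above library mean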
# Target sequence (Q9GZV3 whole entry, looked up): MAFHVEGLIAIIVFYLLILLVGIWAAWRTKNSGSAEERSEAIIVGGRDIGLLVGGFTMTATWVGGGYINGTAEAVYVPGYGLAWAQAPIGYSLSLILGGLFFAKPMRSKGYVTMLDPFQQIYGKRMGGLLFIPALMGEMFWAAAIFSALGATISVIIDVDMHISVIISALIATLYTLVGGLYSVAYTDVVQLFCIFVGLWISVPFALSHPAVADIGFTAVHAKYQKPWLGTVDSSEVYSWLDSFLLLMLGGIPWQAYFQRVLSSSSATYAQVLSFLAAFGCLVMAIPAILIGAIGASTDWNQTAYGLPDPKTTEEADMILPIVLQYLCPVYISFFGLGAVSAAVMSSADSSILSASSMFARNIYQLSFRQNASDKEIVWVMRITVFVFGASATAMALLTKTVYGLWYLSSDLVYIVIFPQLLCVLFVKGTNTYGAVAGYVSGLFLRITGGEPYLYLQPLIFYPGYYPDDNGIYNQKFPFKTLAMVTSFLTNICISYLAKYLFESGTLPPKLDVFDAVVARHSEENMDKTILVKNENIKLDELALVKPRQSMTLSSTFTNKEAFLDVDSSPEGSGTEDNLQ
# TMEM16A act = activates or potentiates the mouse TMEM16A chloride channel; AID 623877; B-score at 10 µM; actives 0.3% (n = 340,000); HEK293 TMEM16A/YFP-H148Q/I152L, iodide quench fluorescence; stronger effect = lower value; Q8BHY3;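 active = fluorescence-ratio B-score plate-corrected deviation score at least 3 library SD below zero, with starting fluorescence score within 5 deviations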;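 also: channel opened by trigger with iodide after compound preincubation; score built on the fluorescence ratio of max minus min over baseline; more negative score means more quench and so TMEM16A activation or potentiation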
# PKA-R2B act = activators of human PKA-R2B complex; PKA-R2B holoenzyme dissociation, Cy5-IP20 fluorescence polarization; R2B truncated from residue 108, S112A mutant; 0% DMSO only, 100% 113 µM cGMP; activation, % at 11.4 µM; actives 0.079% (n = 340,000); AID 504700;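 active = activation above a cutoff set at the mean over all compounds plus 3 SD, cut at about 18% in these data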;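 also: higher means more holoenzyme dissociation and a rise in polarization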
# CHT block = inhibits the human high affinity choline transporter | Q9GZV3 | CHT-expressing cells, membrane potential dye, choline response; stronger effect = lower value | B-score at 10 µM | actives 0.86% (n = 310,000) | AID 488975;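 active = B-score over 3 SD under the library average, and starting fluorescence ratio not unusually high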;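 also: choline stimulus applied at its EC90 after an EC20 pre-addition; B-score computed on integrated fluorescence ratio after choline addition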
# CHT inh conf = confirmation of human choline transporter CHT inhibitors; shares compounds with CHT block; actives 70% (n = 2,400); CHT-expressing cells, choline membrane potential dye; LV-to-AA substituted CHT, HEK293 cells; CHT activity remaining % of control (stronger effect = lower value), % at 10 µM;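 active = choline transporter activity left, mean of duplicates at 10 µM, below buffer-only control mean minus 3 SD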;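 also: depolarization triggered by choline at its EC90 following an EC20 pre-addition; 0% = hemicholinium-3 full block and 100% = buffer-only control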
# HEK293 MPD ctr = activity in parental HEK293 cells lacking CHT; shares compounds with CHT block; membrane potential dye, choline response; active = decrease or increase beyond buffer ±3SD; membrane potential ratio readout (active if shifted either direction beyond buffer ±3SD; no single direction) at 10 µM; actives 4% (n = 2,400); AID 493222;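 also: parental cells lack the transporter so any hit is non-specific; ratio is peak minus trough fluorescence over baseline after EC90 choline challenge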
# Active calls of the source: *; i = inactive; nt = no result shown. Only some compounds are listed: those with a hit (about 2.5% of all), similar ones and a draw of the others.
SMILES,PKA-R1A act,ANO1 block,CHT allo act,TMEM16A act,PKA-R2B act,CHT block,CHT inh conf,HEK293 MPD ctr
CN(C)S(=O)(=O)c1cccc(NC(=S)Nc2ccc(Cl)cc2Cl)c1,-4,i,i,i,-3,i,nt,nt
CC(C)(C)NC(=O)c1ccc(COc2ccccc2Br)o1,-15,i,i,i,-5,-6.3*,i,i
O=C(Nc1cccc(Cl)c1)c1nc[nH]c1C(=O)Nc1ccccc1F,0,nt,nt,nt,-7,nt,nt,nt
Cc1ccc(/C=C/C(=O)c2ccc(O)cc2)cc1,1,i,i,i,4,i,nt,nt
Cc1ccc([N+](=O)[O-])cc1NC(=O)CN1CCC(C)CC1,4,i,i,i,-5,i,nt,nt
CCCn1c(CN2CCN(c3cccc(Cl)c3)CC2)nc2c1c(=O)n(C)c(=O)n2C,-1,i,i,i,-5,-11*,-13%*,i
CCOC(=O)C1CCN(C(=O)CSCc2nc(-c3ccc(OCC)cc3)oc2C)CC1,0,100*,i,i,8,-7.6*,69%*,i
CS(=O)(=O)N(CC(=O)NCCSCc1ccccc1)c1ccccc1,1,i,i,i,-13,i,nt,nt
O=C(c1cc2c([nH]c1=O)CCCC2)N1CCc2c([nH]c3ccccc23)C1c1ccccc1F (centres undefined),-3,i,i,i,-6,-12*,30%*,i
O=C(O)CC1=C(Nc2ccccc2)C(=O)N(c2ccccc2)C1c1ccc(F)cc1 (centres undefined),2,i,i,i,-4,-6.4*,32%*,i
O=C(c1cn(-c2ccccc2)nc1-c1ccc(Cl)cc1)N1CCOCC1,-2,i,i,i,8,-5.6*,59%*,i
COCCN(C(=O)CCC(=O)Nc1cc(C)on1)C(C(=O)NC(C)(C)C)c1cccc(OC)c1OC (centres undefined),1,i,i,i,0,-5.8*,i,i
O=C(C[n+]1cccc2ccccc21)c1ccc([N+](=O)[O-])cc1,3,i,i,i,-2,i,nt,nt
Cc1ccc(C(=O)NCC(=O)N2CCC(Cc3ccccc3)CC2)cc1,-7,i,i,i,-2,-5.2*,59%*,i
CC(=O)N1c2ccc(S(=O)(=O)NCc3ccccc3Cl)cc2CC1C (centres undefined),9,i,i,i,1,-7*,61%*,i
CC(C)CS(=O)(=O)C1=NSC2=NC(=O)/C(=C\c3ccc(OC(=O)c4ccco4)cc3)C(=N)N21,-8,i,i,i,4,-6.9*,65%*,i
CC(C)(CNC(=O)CCC1CCCC1)CNC(=O)CCC1CCCC1,-12,i,i,i,2,i,nt,nt
CC(=O)Nc1ccc(S(=O)(=O)N2CCCCC2c2cccnc2)cc1 (centres undefined),10,i,i,i,4,i,nt,nt
COC(=O)C1(Cc2cc(-c3cccc(Br)c3)no2)CCN(C(=O)OC(C)(C)C)CC1,-2,i,i,i,7,i,nt,nt
C#CCOC(=O)Nc1cccn(Cc2c(Cl)cccc2Cl)c1=O,-2,i,i,i,-6,-5.1*,i,i
COc1ccc(NC(=O)CSc2nccn2Cc2ccccc2)cc1,4,i,i,i,-7,-5.3*,56%*,i
Cc1oc2ccc(OCc3ccc(Cl)cc3)cc2c1C(=O)O,-2,i,i,i,8,-5.1*,i,i
Fc1ccc(-c2nnc(SCc3ncc(-c4ccccc4)o3)n2CC2CCCO2)cc1 (centres undefined),-5,i,i,i,-9,-5.9*,i,i
Cc1ccc(S(=O)(=O)N2CCN(c3ncnc4sccc34)CC2)cc1C,-15,nt,nt,i,-3,nt,nt,nt
Cc1ccc(CS(=O)Cc2ccc(C(=O)NC3CCCC(C)C3C)o2)cc1 (centres undefined),-9,i,i,i,1,-9.7*,20%*,i
SMILES,PKA-R1A act,ANO1 block,CHT allo act,TMEM16A act,PKA-R2B act,CHT block,CHT inh conf,HEK293 MPD ctr
O=C(CCC1CCCC1)NCCCNC(=O)CCC1CCCC1,-6,i,i,i,4,-6.5*,38%*,i
O=C(Cc1ccc(Cl)cc1)NNC(=S)NC(=O)c1cccs1,-12,i,i,i,0,-5.2*,i,i
CC1CCCC(C)N1CCCNC(=O)c1nn(C)c2c1CSc1ccccc1-2 (centres undefined),-2,i,i,i,-3,-11*,2.4%*,i
O=C(Nc1ccc(S(=O)(=O)NC2=NCCCCC2)cc1)c1ccc(=O)[nH]c1,2,i,i,i,3,i,nt,nt
Cc1nnc(SC(C)C(=O)Nc2ccc(Cl)cn2)n1Cc1ccccc1 (centres undefined),3,i,i,i,1,i,nt,nt
COc1cccc(OC)c1NC(=O)Cc1nn(C)c(=O)c2ccccc12,-10,i,i,i,-6,i,nt,nt
CCOc1ccccc1NC(=O)CSc1nc2ccccc2nc1N1CCCC1,-10,i,i,i,-6,-5.5*,i,i
N#Cc1ccc(C(=O)NCCCSc2ccccc2)cc1,-6,i,i,i,2,i,nt,nt
COc1ccc2c(c1)[C@H]1[C@H](CO2)[C@H](c2ccccc2)[C@]2(C)C(=O)N(Cc3ccc(C)cc3)CC(=O)N12,0,nt,nt,i,1,nt,nt,nt
COc1c(-c2ccccc2)oc2c(ccc3occc32)c1=O,-11,nt,nt,i,-10,nt,nt,nt
Cc1ccc(S(=O)(=O)NC(=O)c2ccc(-c3ccc(C)c4ccccc34)o2)cc1,0,25*,i,i,6,-5*,i,i
Cc1c(CN(C)C(=O)CSc2nc(-c3ccco3)cc(C(F)(F)F)n2)cnn1C,10,i,i,i,-10,-7*,69%*,-8.6*
O=C1CN(C(=O)COC(=O)CCS(=O)(=O)c2ccccc2Cl)c2ccccc2N1,6,nt,nt,i,-5,nt,nt,nt
